Experimental data from PubChem BioAssay (NCI).
“And” between values parts separate entries of the source, which are not always exact repeats. Equal values may be shown once. The panel holds about 83,000 compounds, 20% with a hit somewhere; the sample as a whole holds those more often.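 Single-concentration screen, 48 h exposure, 96-well plates. Endpoint: percent growth. Below 10 = active.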 A number with no mark means an inactive call. The source made the active and inactive calls.

Tests used:
Test in all cases: NCI-60 one-dose screen, 48 h (100 = growth as untreated, 0 = no growth, -100 = all killed)
Details in all cases: 10 µM unless noted
[1] = tested on: SR leukemia
[2] = tested on: RPMI-8226 leukemia
[3] = tested on: OVCAR-8 ovarian
[4] = tested on: OVCAR-5 ovarian
[5] = tested on: OVCAR-4 ovarian
[6] = tested on: SK-OV-3 ovarian
[7] = tested on: IGROV1 ovarian
[8] = tested on: OVCAR-3 ovarian
[9] = tested on: HS 578T breast
[10] = tested on: NCI/ADR-RES ovarian

Work on `O=C(Nc1ccc(Br)cc1)Nc1ccc(-c2ccc3c(c2)NC(=O)/C3=C\c2ccc[nH]2)cc1` yielded a growth [1] of 18.4%, a growth [2] of 32.2% and a growth [3] of 35.4%. The growth [4] was 55.3%, the growth [5] was 33.9% and the growth [6] was 77.1%. It also gave a growth [7] of 46.9%, a growth [8] of 12.3% and a growth [9] of 56%. For the same compound, the growth [10] was 25.7%.
Work on `O=C(Cc1c(-c2cccc([N+](=O)[O-])c2)n(-c2ncnc3c2c(-c2ccccc2)c(-c2ccccc2)n3Cc2ccccc2)[nH]c1=O)c1ccc(Cl)c(Cl)c1` yielded a growth [1] of 59.8%, a growth [2] of 12.6% and a growth [3] of 34.3%. For the same compound, the growth [4] was 66.8%, the growth [5] was 31.6% and the growth [6] was 72.2%. For the same compound, the growth [7] was 33.8%, the growth [8] was 46.5% and the growth [9] was 20.2%. For the same compound, the growth [10] was 51.6%.
`C#CCN(C)CCCOc1ccc(N(C)C(=O)c2cc(C(C)C)c(O)cc2O)cc1Cl` was tested, and the growth [1] was -13.5% (active), the growth [2] was 8.9% (active) and the growth [3] was 9.81% (active). The growth [4] was 29.4%, the growth [5] was 36.1% and the growth [6] was 16.2%. The growth [7] was 11.4%, the growth [8] was 30.7% and the growth [9] was 26.3%. The growth [10] was -5.62% (active).
In the case of `CN1C(=O)/C(=C\C(=O)c2cc3ccccc3oc2=O)c2ccccc21`, the growth [1] was 38%, the growth [2] was 62.3% and the growth [3] was 47.3%. The growth [4] was 84.3%, the growth [5] was 74.8% and the growth [6] was 80.8%. The growth [7] was 82.3%, the growth [8] was 51.8% and the growth [9] was 57.3%. It also gave a growth [10] of 53.3%.
In the case of `NC1(c2ccc(-c3ccc4ncnc(NCc5ccccc5)c4c3)cn2)COC1`, the growth [1] was 101% and 92.4%, the growth [2] was 117% and 110% and the growth [3] was 113% and 117%. For the same compound, the growth [4] was 102% and 103%, the growth [5] was 106% and 109% and the growth [6] was 143% and 109%. The growth [7] was 116% and 108%, the growth [8] was 106% and 74.8% and the growth [9] was 105%. For the same compound, the growth [10] was 104% and 107%.
For `COc1cc(-c2ccc3ncnc(N4CCc5ccc(Cl)cc54)c3c2)cnc1Cl`, the growth [1] was 12.3%, the growth [2] was -4.08% (active) and the growth [3] was 37.1%. It also gave a growth [4] of 34.7%, a growth [5] of 33.3% and a growth [6] of 17.4%. The growth [7] was -44.4% (active), the growth [8] was 29.2% and the growth [9] was 23.5%. For the same compound, the growth [10] was 26.6%.
In the case of `CN1C(=O)C(O)(CC(=O)c2cc3ccccc3oc2=O)c2ccccc21` (stereo not given), the growth [1] was 71.3%, the growth [2] was 97.6% and the growth [3] was 107%. It also gave a growth [4] of 107%, a growth [5] of 99.9% and a growth [6] of 94.9%. It also gave a growth [7] of 97.7%, a growth [8] of 90.5% and a growth [9] of 99%. The growth [10] was 98.7%.
With `Cc1cn(-c2cc(NC(=O)c3ccc(C)c(-n4cc(-c5cnc6cccnn56)nn4)c3)cc(C(F)(F)F)c2)cn1` the growth [1] was 23.2%, the growth [2] was 53.9% and the growth [3] was 92.4%. The growth [4] was 58.3%, the growth [5] was 100% and the growth [6] was 124%. It also gave a growth [7] of 88.7%, a growth [8] of 124% and a growth [9] of 108%. The growth [10] was 94.5%.
In the case of `COc1ccc(C(=O)/C=C/c2ccc3c(c2)OCCO3)cc1S(N)(=O)=O`, the growth [1] was 17.6%, the growth [2] was 59.2% and the growth [3] was 40.7%. The growth [4] was 105%, the growth [5] was 83.3% and the growth [6] was 99%. It also gave a growth [7] of 63.6%, a growth [8] of 68.1% and a growth [9] of 87%. The growth [10] was 53.1%.
`CC(=O)Nc1cccc(-n2c(COc3ccc(Br)cc3)nc3ccccc32)c1` was tested, and the growth [1] was 79.1% and 87.9%, the growth [2] was 87.2% and 107% and the growth [3] was 113% and 114%. For the same compound, the growth [4] was 105% and 109%, the growth [5] was 88.1% and 101% and the growth [6] was 76.5% and 107%. For the same compound, the growth [7] was 90.7% and 111%, the growth [8] was 96.9% and 97.7% and the growth [9] was 78.2% and 106%. For the same compound, the growth [10] was 89.3% and 104%.
In the case of `C[C@H]1[C@@H](CC(=O)N[C@@H](Cc2coc3ccccc23)B(O)O)O[C@@H]2OC3(C)CC[C@H]4[C@H](C)CC[C@@H]1[C@@]24O3`, the growth [1] was 29.6%, the growth [2] was -4.75% (active) and the growth [3] was 47.1%. For the same compound, the growth [4] was -26.1% (active), the growth [5] was 33% and the growth [6] was 58.8%. The growth [7] was 9.89% (active), the growth [8] was 3.84% (active) and the growth [9] was -0.841% (active). The growth [10] was 19.5%.
`CC(=O)Nc1cccc(-n2c(COc3ccc(I)cc3)nc3ccccc32)c1` was tested, and the growth [1] was 56.2% and 104%, the growth [2] was 75.8% and 110% and the growth [3] was 97.1% and 117%. The growth [4] was 103% and 113%, the growth [5] was 74.9% and 109% and the growth [6] was 96.8% and 111%. The growth [7] was 86.1% and 113%, the growth [8] was 88.8% and 87.7% and the growth [9] was 62.4% and 115%. For the same compound, the growth [10] was 76.6% and 111%.
